Measured values from PubChem BioAssay AID1224921 (Broad Institute, 2016).
Hit rate of the full screen: of about 1,400 compounds, about 350 (25%) were called active. Not shown: some 2% with an inconclusive outcome. How the calls were made is not given here. Not all results are given here. Measured potencies and affinities stand elsewhere.

Assay: C. difficile growth inhibition, confirmation, 4-point retest (AID 1224921);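 further: plate controls were DMSO wells for no effect and levofloxacin 16 µg/mL wells for full effect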
Conditions: Clostridioides difficile clinical isolate growth, OD600, 24 h, active compounds read low; at 30 µM unless noted

Max activity, inactive:
CNC[C@@H]1Oc2cc(-c3cccnc3)ccc2S(=O)(=O)N([C@@H](C)CO)C[C@H]1C -5.58% [at 1.95 µM]
COc1ccc(-c2cnc3c(c2)C(=O)N([C@H](C)CO)C[C@H](C)[C@H](CN(C)C(=O)Nc2ccc(F)cc2)O3)cc1 13.9%
Cc1ccc(-c2ccc3c(c2)O[C@H](CN(C)Cc2ccncc2)[C@H](C)CN([C@@H](C)CO)S3(=O)=O)cc1 37.3%
CCS(=O)(=O)Nc1ccc2c(c1)C(=O)N(C)C[C@@H](OC)[C@@H](C)CN(CC1CCCC1)[C@H](C)CO2 10.5%
C[C@H](CO)N1C[C@H](C)[C@@H](CN(C)Cc2ccncc2)Oc2cc(C3=CCCCC3)ccc2S1(=O)=O 25.5% [at 28.5 µM]
O=C(C[C@@H]1C[C@@H]2c3cc(NC(=O)CC4CC4)ccc3O[C@@H]2[C@@H](CO)O1)NCc1cc(F)ccc1F 18.5%
CO[C@@H]1CN(C)C(=O)c2cc(NC(=O)C3CCC3)ccc2OC[C@@H](C)N(Cc2ccncc2)C[C@@H]1C -8.85% [at 8 µM]
C[C@H]1CN([C@@H](C)CO)S(=O)(=O)c2ccc(-c3ccccc3F)cc2O[C@@H]1CN(C)Cc1cccnc1 16.6%
CO[C@@H]1CN(C)C(=O)c2ccc(NC(=O)c3ccc(Oc4ccccc4)cc3)cc2OC[C@@H](C)N(C(C)=O)C[C@H]1C -13.9% [at 2.1 µM]
O=C(C[C@@H]1C=C[C@@H](NC(=O)c2cccc(F)c2)[C@H](CO)O1)Nc1nccs1 13.9%
COc1ccc(S(=O)(=O)Nc2ccc3c(c2)C(=O)N([C@@H](C)CO)C[C@@H](C)[C@@H](CN(C)C(=O)CCC(F)(F)F)OCCCC[C@H](C)O3)cc1 -14.1% [at 8 µM]
CO[C@H]1CN(C)C(=O)c2cc(NS(=O)(=O)c3cccc(F)c3)ccc2OC[C@@H](C)N(Cc2cc(F)ccc2F)C[C@H]1C -7.98% [at 1.95 µM]
C[C@H](CO)N1C[C@H](C)[C@@H](CN(C)Cc2cccnc2)Oc2cc(C#CC3CCCC3)ccc2S1(=O)=O 41.2%
CO[C@@H]1CN(C)C(=O)c2cc(NS(=O)(=O)c3ccc(Cl)cc3)ccc2OC[C@H](C)N(C(=O)NC(C)C)C[C@H]1C -5.33% [at 8 µM]
CCCN1C[C@H](C)[C@@H](OC)CN(C)C(=O)c2cc(NC(=O)c3cccc(OC)c3)ccc2OC[C@@H]1C 12.1%
CO[C@H]1CN(C)C(=O)c2ccc(NC(C)=O)cc2OC[C@H](C)N(Cc2cccc(F)c2)C[C@H]1C -6.29% [at 1.95 µM]
CCC(=O)Nc1ccc2c(c1)C(=O)N(C)C[C@H](OC)[C@@H](C)CN(C(=O)CN1CCOCC1)[C@@H](C)CO2 -6.29% [at 0.5 µM]
CCCC#Cc1ccc([C@@H]2[C@@H](CO)N(S(=O)(=O)c3cccc(F)c3)[C@H]2C#N)cc1 12.2% [at 1.95 µM]
CCC(=O)Nc1ccc2c(c1)OC[C@@H](C)N(C(=O)CC)C[C@@H](C)[C@@H](OC)CN(C)C2=O 3.79% [at 0.5 µM]
C[C@H](CO)N1C[C@H](C)[C@H](CN(C)Cc2cccnc2)Oc2cc(C#CC3CCCC3)ccc2S1(=O)=O 20.9%
COc1ccc(NC(=O)Nc2cccc3c2O[C@H](CN(C)C(=O)NC2CCCCC2)[C@@H](C)CN([C@@H](C)CO)C3=O)cc1 7.95%
CO[C@@H]1CN(C)C(=O)c2cc(NC(=O)c3ccccc3)ccc2OC[C@H](C)N(C)C[C@@H]1C 18.3%
CN(C)C(=O)C[C@H]1CC[C@H](NC(=O)C2CCOCC2)[C@@H](CO)O1 -6%
COCC(=O)N1C[C@@H](C)[C@@H](OC)CN(C)C(=O)c2ccc(NC(=O)NC(C)C)cc2OC[C@@H]1C 17.9%
CCCC(=O)Nc1ccc2c(c1)C(=O)N(C)C[C@H](OC)[C@H](C)CN(Cc1ccccc1)[C@@H](C)CO2 25.4%
COCC(=O)Nc1ccc2c(c1)OC[C@@H](C)N(Cc1ccccc1OC)C[C@@H](C)[C@@H](OC)CN(C)C2=O 16.6%
CO[C@@H]1CN(C)C(=O)c2ccc(NC(C)=O)cc2OC[C@H](C)N(Cc2cccc(F)c2)C[C@H]1C 17.2%
C[C@H]1CN([C@@H](C)CO)C(=O)c2c(c3ccccc3n2C)-c2ccccc2CO[C@H]1CN(C)Cc1cccc(C(=O)O)c1 -5.44% [at 0.5 µM]
COc1ccc(-c2ccc([C@@H]3[C@@H](C#N)N(C(=O)C4CCCC4)[C@H]3CO)cc2)cc1 25.6%
C/C=C/c1ccc2c(c1)O[C@@H](CN(C)C(=O)Cc1ccncc1)[C@H](C)CN([C@@H](C)CO)S2(=O)=O 11.6%
C[C@@H]1CN([C@H](C)CO)S(=O)(=O)c2ccc(C#CC3CC3)cc2O[C@H]1CN(C)Cc1ccccc1F 11.3% [at 1.95 µM]
COCC(=O)Nc1ccc2c(c1)OC[C@@H](C)N(Cc1ccccc1)C[C@@H](C)[C@@H](OC)CN(C)C2=O -9.27% [at 1.95 µM]
CCCNC(=O)Nc1ccc2c(c1)C(=O)N(C)C[C@@H](OC)[C@H](C)CN(Cc1ccccc1)[C@@H](C)CO2 16.6%
COc1cccc(C#Cc2ccc3c(c2)O[C@@H](CN(C)C)[C@@H](C)CN([C@H](C)CO)S3(=O)=O)c1 29.6%
CC(C)CC#Cc1ccc2c(c1)O[C@@H](CN(C)Cc1cccnc1)[C@@H](C)CN([C@@H](C)CO)S2(=O)=O 22.6%
O=C(C[C@@H]1C[C@H]2c3cc(NC(=O)Nc4ccc(C(F)(F)F)cc4)ccc3O[C@H]2[C@@H](CO)O1)NCCc1ccccc1 46.3%
COc1ccc(-c2ccc([C@@H]3[C@@H](C#N)N(C(=O)c4cccc(F)c4)[C@H]3CO)cc2)cc1 19.5%
COc1ccc(C#Cc2ccc3c(c2)O[C@@H](CN(C)C)[C@H](C)CN([C@H](C)CO)S3(=O)=O)cc1 12.4% [at 8 µM]
CCC(=O)Nc1ccc2c(c1)OC[C@@H](C)N(CC1CCCCC1)C[C@@H](C)[C@@H](OC)CN(C)C2=O -9.08% [at 8 µM]
COc1cccc(NC(=O)N[C@H]2C=C[C@H](CC(=O)Nc3ccc(-c4ccccc4)cc3)O[C@@H]2CO)c1 43%
C[C@H]1CN([C@@H](C)CO)S(=O)(=O)c2ccc(C3=CCCCC3)cc2O[C@H]1CN(C)Cc1ccncc1 40.6%
C[C@H]1CN([C@@H](C)CO)C(=O)c2cc(/C=C/c3ccccc3)cnc2O[C@@H]1CN(C)C(=O)CN(C)C -3.88% [at 0.5 µM]
C[C@H](CO)N1C[C@H](C)[C@@H](CN(C)Cc2cccnc2)Oc2cc(C3=CCCCC3)ccc2S1(=O)=O 29%
N#C[C@@H]1[C@@H](c2ccc(C#Cc3ccccc3F)cc2)[C@H](CO)N1C(=O)C1CCCCC1 38.8%
C[C@@H]1CN([C@@H](C)CO)C(=O)c2c(c3ccccc3n2C)-c2ccccc2CO[C@H]1CN(C)S(=O)(=O)c1cccc(C#N)c1 31.4%
O=C(C[C@@H]1C[C@H]2c3cc(NC(=O)Nc4ccc(C(F)(F)F)cc4)ccc3O[C@H]2[C@@H](CO)O1)NCc1ccc(Cl)cc1 -9.79% [at 8 µM]
C[C@@H]1CN([C@H](C)CO)S(=O)(=O)c2ccc(C3=CCCCC3)cc2O[C@H]1CN(C)Cc1ccncc1 -20.4% [at 1.95 µM]
CN1C(=O)c2cc(NC(=O)c3ccc(C(F)(F)F)cc3)ccc2OC[C@H]2O[C@H](CC(=O)NCc3ccc4c(c3)OCO4)CC[C@H]21 -12.1% [at 0.5 µM]
C[C@@H]1CN([C@@H](C)CO)C(=O)c2cc(C#C[C@@H](C)O)cnc2O[C@@H]1CN(C)Cc1ccc(-c2ccccc2)cc1 27.9%
CCCNC(=O)[C@@H]1[C@@H](CO)[C@@H]2Cn3c(cccc3=O)[C@H]1N2C(=O)NCCC -6.96%
CO[C@@H]1CN(C)C(=O)c2cc(NC(=O)Nc3cccc(Cl)c3)ccc2OC[C@H](C)N(C(=O)Nc2c(C)noc2C)C[C@H]1C -9.85%
COC(=O)[C@H]1[C@H](CO)[C@H]2Cn3c(ccc(-c4cccc(F)c4)c3=O)[C@H]2N1S(C)(=O)=O 23.4%
COC(=O)[C@@H]1[C@@H](CO)[C@@H]2Cn3c(ccc(-c4cccc(F)c4)c3=O)[C@@H]2N1C(C)=O 11.6% [at 8 µM]
COCC1CC(c2ccccc2)OC(c2ccc(NC(=O)CCCCCCC(=O)O)cc2)O1 (stereo not given) 17.9%
C[C@@H]1CN([C@H](C)CO)S(=O)(=O)c2ccc(/C=C/c3ccccc3)cc2O[C@H]1CN(C)C 57%
C[C@H]1CN([C@@H](C)CO)S(=O)(=O)c2ccc(/C=C/c3ccccc3)cc2O[C@@H]1CN(C)C 16.2%
C[C@H]1CN([C@@H](C)CO)S(=O)(=O)c2ccc(/C=C/c3ccccc3)cc2O[C@@H]1CN(C)Cc1cccnc1 -24.8% [at 0.5 µM]
CC(C)CC#Cc1ccc2c(c1)O[C@H](CN(C)Cc1ccc(F)cc1)[C@H](C)CN([C@H](C)CO)S2(=O)=O 23.3% [at 8 µM]
C[C@@H]1CN([C@@H](C)CO)S(=O)(=O)c2ccc(/C=C/c3ccccc3)cc2O[C@@H]1CN(C)Cc1cccnc1 -27.8% [at 1.95 µM]
CC(C)CC#Cc1ccc2c(c1)O[C@H](CN(C)Cc1ccc(F)cc1)[C@@H](C)CN([C@@H](C)CO)S2(=O)=O 30.5% [at 1.95 µM]
